An excerpt weighted towards active compounds, which were near 12% of everything screened.
LASV entry inh: qHTS for Inhibitors of binding or entry into cells for Lassa Virus | Lassa virus pseudotype entry inhibition, cell reporter | Potency, µM (doses to about 37.9 µM), without a hit: top-dose activity change, negative = inhibition, actives largely listed as inhibitors | 300,000 tested, 1.2% active | AID 540256, 2011; calls by dose curve; tested in HEK293 cells; note: potency is the fitted concentration of half-maximal effect; % is set by controls: 0 for no effect and ±100 for the full control effect; nearly all actives have a fitted effect of over 50% in size
Shiga toxin inh: A qHTS for Small Molecule Inhibitors of Shiga Toxin. inhibition, % at 38.7 µM. AID 2315, 2010. Vero cells, Shiga toxin protein synthesis inhibition reporter. 290,000 tested, 9.2% active; in the data active = inhibition mostly above about 28%, no sharp cut-off; inactive = mostly below about 43%; note: 0% is about no effect
CHX counter: Cycloheximide Counterscreen for Small Molecule Inhibitors of Shiga Toxin; cell reporter, cycloheximide protein synthesis inhibition counterscreen; max response, %; 300,000 tested, 12% active; AID 2314, 2010; in the data active = max response mostly above about 13%, no sharp cut-off; inactive = mostly below about 14%; note: read at 38.3 µM for the half of the compounds with a filed dose; 0% is about no effect
MARV entry inh: qHTS for inhibitors of binding or entry into cells for Marburg Virus; 300,000 tested, 1.8% active; Marburg virus pseudotyped entry inhibition, cell reporter; Potency, µM (top dose mostly 37.8 µM), inactives show at the highest dose activity change, negative = inhibition, hits mostly inhibitors; AID 540276, 2011; calls by dose curve; tested in HEK293 cells; note: potency is the fitted concentration of half-maximal effect; % is set by controls: 0 for no effect and ±100 for the full control effect
Active calls of the source: *; ? = inconclusive; . = not tested or not shown; + = active, no number; ! = not active in a repeat; [ ] = dose if it differs, or a comment.

SMILES | LASV entry inh | Shiga toxin inh | CHX counter | MARV entry inh
Cc1cc2nc(C3CCN(C(=S)NCCCOC(C)C)CC3)[nH]c2cc1C | . | -16.9 | -3.6 | .
COc1ccc(/C=C2/CCOC2=O)cc1 | 11.1% | -1.7 | 17.8* | 28.2%
C=CCN1C(=O)NC(=O)/C(=C/c2ccoc2)C1=O | 7.0% | 14.7 | -1.7 | ?
O=C(CSc1nc2ccccc2nc1Cc1ccccc1F)Nc1cccc(C(F)(F)F)c1 | 5.2%[46.1 µM] | . | . | ?
Cc1nc(N2N=C(c3ccc(Cl)cc3)CC2c2ccco2)sc1C(=O)N(C)C (stereo not given) | ? | 30.2 | 26.9* | -25.0%[46.1 µM]
CC(=O)c1ccc(S(=O)(=O)N2CCC3(CC2)CC(=O)c2ccccc2O3)cc1 | -9.6% | . | . | -20.1%
COC(=O)c1sc(Nc2ccccc2)nc1C | 6.6% | 103.7* | 35.3* | 7.4%
COc1ccc(CC(=O)c2ccc(OC3OC(CO)C(O)C(O)C3O)cc2O)cc1 (stereo not given) | . | 84.3* | 13.9* | .
Cc1ccc(CNC(=O)c2ccc(Cn3cc(-c4ccc(C)cc4)nc3-c3ccncc3)cc2)cc1 | . | 41.9* | 41.0* | .
O=C(NC(=S)Nc1ccc(N2CCOCC2)cc1)c1ccc2c(c1)OCCO2 | ? | 60.8* | 41.6* | -17.8%
Cc1nn(-c2ccccc2)c(C)c1/C=C/C(=O)OCC(=O)NC1CCS(=O)(=O)C1 (stereo not given) | 8.3% | 22.0 | 15.5* | 29.3%[46.1 µM]
O=C1C2C3C=CC(C3)C2C(=O)N1CCCCCCN1C(=O)C2C3C=CC(C3)C2C1=O (stereo not given) | ? | 68.1* | 48.2* | 13.3%[46.1 µM]
CCN1CCN(C(=O)N2CCOCC2)CC1 | 19.3% | -8.3 | -2.6 | ?
CCOc1ccc(CN(C(=O)c2oc3cc(C)ccc3c2C)C2CCS(=O)(=O)C2)cc1 (stereo not given) | 13µM* | -6.9 | -1.6 | ?
COc1ccc(C2=Nn3c(nnc3-c3cccc(OC)c3OC)SC2)c(OC)c1 | . | -6.3 | -1.9 | .
CCOC(=O)c1ccc(NS(=O)(=O)c2c(C)nc3sccn3c2=O)cc1 | . | 1.1 | 1.6 | .
CCc1nnc(NC(=O)c2ccc(C)o2)s1 | . | 44.0* | 36.2* | .
CCOC(=O)c1sc(Nc2ccccc2)nc1C | -18.4% | 55.8* | 51.8* | -6.8%
Cc1ccc(NC(=O)CCSc2ccccn2)cc1 | 3.6% | + | 58.8* | ?
COc1ccc(-c2cccc(C(=O)Nc3ccc(C)cc3)c2)cc1 | -15.8% | 15.5 | 1.3 | -6.0%
COc1ccc(NC(=O)c2ccc3c(c2)N(C)CCS3)cc1 | . | 66.7* | 59.5* | .
CC(O)CNC12CC3CC(CC(C3)C1)C2 (stereo not given) | . | -3.7 | -9.3 | .
O=C(COC(=O)CCSc1ccc(Cl)cc1)NCc1ccco1 | 28.5% | 52.9 | 19.1* | 20.9%[46.1 µM]
COc1ccc(NC(=O)Cn2c(SCc3ccc(F)cc3)nc3cccnc32)cc1OC | 26.8%[46.1 µM] | . | . | .
O=C(CCS(=O)(=O)c1ccccc1)N1CCN(c2ccccc2)CC1 | -5.1% | 84.5* | 40.1* | -6.9%
SMILES | LASV entry inh | Shiga toxin inh | CHX counter | MARV entry inh
Cc1ccc(S(=O)(=O)N2CCOCC2)cc1C(=O)Nc1ccc(-c2cn3ccsc3n2)cc1 | ? | 18.1 | 20.2* | ?
Cc1cc(C)cc(NC(=O)Nc2ccc(N3CCCCC3)cc2)c1 | -15.7%[46.1 µM] | 27.4 | 37.6* | ?
Cc1cc(Nc2cc(Cl)ccc2C)n2nc(-c3ccccc3)nc2n1 | 4.2%[46.1 µM] | . | . | -1.1%[46.1 µM]
COc1cc(NS(=O)(=O)c2ccc(Nc3nc(-c4cccc([N+](=O)[O-])c4)cs3)cc2)nc(OC)n1 | 1.5% | -2.2 | -2.1 | 1.0%
C/C(CC(=O)Nc1cc(C)ccn1)=N\NC(=O)C(=O)Nc1cccc(C)c1 | ? | 32.5 | 26.4* | 36.0%
CC(C)(C)c1ccc(/C=C2\Oc3cc(O)ccc3C2=O)cc1 | ? | 125.4* | 61.0* | ?
O=C1CSC(=S)N1N=C1CCCCCC1 | 9.5% | 17.3 | 14.0* | 23.9%
O=C(Nc1cccc(F)c1)Nc1ccccn1 | ? | 60.7* | 49.5* | ?
CCc1ccc(NC(=O)N(Cc2c[nH]c3ccccc23)C2CCCCCC2)cc1 | ? | 20.9 | 20.0 | -12.1%[46.1 µM]
CC(C)(C)c1nc2ccccc2[nH]1 | -12.4% | 13.0 | 0.7 | 17.2%[46.1 µM]
Cc1ccc(SCC(=O)c2ccc[nH]2)cc1 | -11.5% | 78.6* | 35.2* | ?
CCOc1ccc(CCNC(=O)COC(=O)c2cc(=O)[nH]c3ccccc23)cc1OCC | 9.8% | . | . | -3.8%
N#C/C(=C/c1ccccc1Cl)c1nc2ccccc2c(=O)[nH]1 | 20.8%[46.1 µM] | . | . | .
CC(NC(=O)CCc1nnc(CCCc2ccccc2)o1)c1ccccc1 (stereo not given) | -1.7% | 93.8* | 28.7* | ?
CC(C)(C)C1CCc2c(sc3nc(SCC(=O)O)nc(N)c23)C1 (stereo not given) | ? | 34.4 | 15.8* | -26.1%[46.1 µM]
COc1cccc(CN2CC(C(=O)NCCOc3ccccc3)CCC2=O)c1 (stereo not given) | . | 17.0 | 19.5* | .
O=C(NCc1ccc(F)cc1)C(c1ccccc1)c1ccccc1 | . | 19.4 | 5.1 | .
CN(C)c1nc(N)c([N+](=O)[O-])c(N2CCCCCC2)n1 | . | 1.4 | -1.0 | .
COc1ccc(N2CC(NC(=O)N3CCN(C(=O)c4ccco4)CC3)CC2=O)cc1OC (stereo not given) | 5.7% | . | . | 19.6%
N/C(=N\OC(=O)CCCc1ccccc1)c1cccc([N+](=O)[O-])c1 | 4.3% | -5.5 | 6.7 | 7.1%
C/C(=N\O)c1ccc(N2C(=O)C3CC=C(Cl)CC3C2=O)cc1 (stereo not given) | -1.5% | 80.3* | 36.6* | 0.8%
COc1ccc(CNc2nc(NCc3ccc(OC)cc3)n(C(=O)c3ccccc3[N+](=O)[O-])n2)cc1 | 4.11µM* | 75.2* | 25.9* | 4.8%
c1ccc2c(c1)CCC[C@H]2C1=NCCN1 | . | . | . | 31.4%
O=C(Nc1ccccc1C(=O)O)c1cccc(C(=O)Nc2ccccc2C(=O)O)c1 | -11.9%[46.1 µM] | . | 2.1 | 13.3%[46.1 µM]
O=c1c2ccc([N+](=O)[O-])cc2ncn1Cc1ccccc1C(F)(F)F | -6.8% | -3.3 | -3.0 | 0.8%[46.1 µM]
C[C@@H]1CC=C[C@H]2[C@H]1C(=O)N(Cc1ccccc1)[C@H]2c1ccc(/C=C/c2ccccc2)cc1F | . | -4.4 | -3.3 | .
CN(C(=O)COC(=O)c1nc(Cl)c(Cl)c(Cl)c1Cl)C1CCS(=O)(=O)C1 (stereo not given) | 5.62µM* | 60.5 | 54.4* | ?
Cc1cccc(Oc2coc3cc(OC(=O)c4cc5ccccc5oc4=O)ccc3c2=O)c1 | ? | 37.8 | 39.7* | -2.8%
CCOC(=O)c1nn(-c2ccc3ccccc3c2)cc1O | -15.1%[46.1 µM] | 108.4* | 39.0* | ?
CC(/C=N/NC(=O)c1cccs1)=C\c1ccccc1 | -22.3% | 144.9* | 41.8* | ?
